Assay outcomes (PubChem)
esBAF inh – Bmi1 luciferase reporter increase in mESCs, primary screen, esBAF inhibitor project, mouse ES cells, Bmi1 luciferase knock-in, single point. 24 h; 100% = twice the neutral-well signal. reporter increase, % at 12.5 µM. 350,000 tested, 2% active; in the data active = activation above about 40%; inconclusive = no clear call, values can overlap the other calls;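 note: 0% = median of the plate's neutral control wells and 100% = double that signal; a rise in the Bmi1 reporter signal indicates esBAF inhibition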
HSF1 activator – HSF-1 activators, primary screen, NIH3T3-HGL cells, MG132 stress, luminescence, single point; NIH3T3-HGL HSF-1 luciferase reporter, 8 h; 100% = twice DMSO control signal; activation, % at 9 µM; 300,000 tested, 1.7% active; AID 504408, 2011;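 active = mean replicate activation of at least 50% with a set share of replicates each reaching 50%; inconclusive = only one of those two conditions met; inactive = mean below 50% and too few replicates reaching it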;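 note: 0% = median of the neutral control wells and 100% = twice that signal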
MITF act – activators of MITF-driven TRPM1 promoter reporter, primary screen, cell-based, SK-MEL-5, luciferase, single point; SK-MEL-5 TRPM1-promoter luciferase, 24 h; % of positive control, neutral wells = 0; activation, % at 12.5 µM; 300,000 tested, 0.75% active;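 active = mean activation of at least 80% with every replicate also reaching 80%; inconclusive = mean reaches 80% but some replicate falls short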;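 note: 0% = neutral control wells and 100% = parthenolide positive control wells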
Wnt act – Wnt/beta-catenin pathway activators, primary screen, cell-based, plate reader, single point. Wnt/beta-catenin reporter cell assay, activator. activation, % at 9.35 µM. 300,000 tested, 1.2% active; in the data active = activation above about 30%, passing the limit was not always enough; inconclusive = no clear call, values can overlap the other calls;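 note: 0% = neutral control wells and 100% = positive control wells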
HSF1 inh – HSF1 inhibitors in luciferase reporter cells, primary screen, cell-based, NIH3T3, luminescence; NIH3T3-HGL HSE-luciferase, MG132-induced, luminescence 8 h; hits give low values; activity change, negative = inhibition, % at 7.5 µM (by protocol); 300,000 tested, 0.77% active; AID 2098, 2009;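 active = more than half of replicate wells show activity change below -50%, luminescence cut by over half; inconclusive = some wells, but at most half, below -50%; inactive = no replicate well below -50%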;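 note: luciferase reports HSF-1 transcriptional activity via heat shock element; 0% = median of DMSO wells and -100% = zero luminescence signal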
* hit, by the source's call; u = inconclusive; x = not tested or not shown. This is a sample that favours compounds with a hit; in the whole collection about 3.8% have one here.

SMILES	esBAF inh	HSF1 activator	MITF act	Wnt act	HSF1 inh
COCCOc1cnn(-c2cc(Oc3ccc(C)cc3)ncn2)c(=O)c1Cl	-4	-6	-2	x	-11
FC(F)Oc1ccc(N=C2SCC3CCCCN23)cc1 (stereo not given)	75*	39	94*	26	20
COc1ccc(CNC(=O)C[C@@H]2C[C@H]3c4cc(NS(C)(=O)=O)ccc4O[C@H]3[C@@H](CO)O2)cc1	-8	x	x	x	x
Nc1cnn(Cc2ccccc2F)c1	x	25	-4	-1	16
CCCNC(=O)Nc1ccc(C)cc1C	-4	51*	3	6	25
O=C(CSc1nc2c(c(=O)[nH]1)CCC2)Nc1ccc(F)cc1	-4	68*	-4	0	25
CCOC(=O)/C(C#N)=C/c1cc(C)n(-c2ccccc2)c1C	x	-74	67	x	-70*
O=c1/c(=C\c2cccn2-c2ccccc2)sc2nc3ccccc3n12	6	x	56	-2	x
C=CCN=c1scc(-c2ccc(F)cc2)n1/N=C/c1ccccn1	x	47	20	-2	27
CC(=O)/C(=C/c1ccccc1)C(=O)Nc1ccccc1C	2	55*	-41	-5	31
Oc1ccc(/C=C/c2ccc3cccc(O)c3n2)cc1Br	77*	-5	44	14	-13
C[C@@H]1CN([C@@H](C)CO)C(=O)c2ccccc2-c2ccccc2CO[C@H]1CN(C)C(=O)Nc1ccc2c(c1)OCO2	16	x	x	x	x
CCC(=O)Nc1ccc2c(c1)OC[C@H](C)N(C(=O)C1CCC1)C[C@H](C)[C@@H](OC)CN(C)C2=O	7	x	x	x	x
CN(Cc1ccccc1)S(=O)(=O)c1ccc(Cl)c(C(=O)NCCCN2CCCC2=O)c1	-3	x	-31	-2	x
COC(=O)C(C)N(C(=O)c1ccc(Cl)cc1)c1c(C)cccc1C (stereo not given)	4	5	-5	x	1
CC1(C)CC(=O)C2=C(C1)N1C(=C(C#N)C2c2ccc(Cl)cc2)N=C(N)c2ccccc21 (stereo not given)	9	76*	-44	1	54
COc1ccc(/C=N/Nc2ccccc2C(=O)O)cc1Cn1cc([N+](=O)[O-])cn1	48*	1	13	18	-1
Cc1ccccc1Cn1nc(C)c(NC(=O)C2c3ccccc3Oc3ccccc32)c1C	x	70*	-11	0	53
Nc1ccccc1C(=O)Nc1cccc2ccccc12	65*	6	x	0	19
c1ccc(C2=Nc3ccccc3SC2c2nc3ccccc3[nH]2)cc1 (stereo not given)	x	84*	x	x	37
Fc1ccccc1-c1nc(-c2ccc(Cl)cc2)no1	49*	30	46	x	15
COc1ccc(C(C(=O)NC2CCCCC2)N(C(=O)CCl)c2ccc(Cl)cc2)cc1 (stereo not given)	x	-83	-79	x	-86*
O=C(CCCN1C(=O)c2ccccc2C1=O)Nc1ccccc1	-2	-6	2	2	2
CCCNC(=O)N(C)C[C@@H]1Oc2cc(-c3ccncc3)ccc2S(=O)(=O)N([C@@H](C)CO)C[C@H]1C	3	x	x	x	x
COc1ccc2nc(NC(=O)c3ccoc3C)sc2c1	-23	23	25	12	5
SMILES	esBAF inh	HSF1 activator	MITF act	Wnt act	HSF1 inh
CO[C@H]1CN(C)C(=O)c2ccc(NS(C)(=O)=O)cc2OC[C@@H](C)N(C(=O)CC2CC2)C[C@@H]1C	3	x	x	x	x
Cc1ccc(Cl)c(OCC(=O)Nc2cccnc2)c1	34	24	101*	27	6
Cc1ccccc1NC(=O)c1sc2nc(N3CCOCC3)c3c(c2c1N)CCCC3	54*	24	51	3	12
CCCC(=O)Nc1ccc2c(c1)C(=O)N(C)C[C@H](OC)[C@@H](C)CN(C(=O)CC)[C@H](C)CO2	-1	x	x	x	x
COc1ccc(S(=O)(=O)N(C)C[C@H]2OCCCC[C@H](C)Oc3ccc(NC(=O)NC(C)C)cc3C(=O)N([C@H](C)CO)C[C@@H]2C)cc1	-4	x	x	x	x
C[C@@H]1CN([C@H](C)CO)C(=O)c2cc(NC(=O)C3CCCCC3)ccc2O[C@H]1CN(C)Cc1ccc2c(c1)OCO2	-1	x	x	x	x
CC(C)C#Cc1ccc2c(c1)O[C@@H](CN(C)C(=O)NC(C)C)[C@H](C)CN([C@@H](C)CO)S2(=O)=O	4	x	x	x	x
Cc1c(OCC(=O)NCCCn2ccnc2)ccc2c3c(c(=O)oc12)CCCC3	-1	57*	u	0	30
O=C(Nc1ccccc1)N1CCC(c2ccccc2)C1 (stereo not given)	21	43	106*	x	24
COc1ccc(NC(=O)CSc2ccccc2)c([N+](=O)[O-])c1	57*	22	u	4	17
O=c1oc2ccccc2cc1-c1nc(-c2ccccc2)no1	9	63*	19	x	36
CCCNC(=O)N1C[C@@H](O)COC[C@H]2O[C@@H](CC(=O)NCc3ccc(Cl)c(Cl)c3)CC[C@@H]21	0	x	x	x	x
O=C(NOCc1ccccc1)OCc1ccccc1	63*	x	u	13	x
Cc1nc2nc(N)nc(OCc3ccccc3)c2nc1C	x	1	x	50*	-3
CSc1nnc(NC(=O)c2nc(S(=O)(=O)Cc3ccccc3F)ncc2Cl)s1	5	-25	-77	-8	-22
O=C(CCCC(=O)c1ccc(O)cc1)c1ccc(O)cc1	30	42	98*	56*	50
O=C(Nc1ccncc1)Nc1cccc(Cl)c1Cl	10	-1	-16	5	-1
CC(=O)Nc1ccc(CC(=O)Nc2ccc3c(c2)OC2(CCCC2)O3)cc1	46*	x	x	-6	x
CCn1c(=O)c([N+](=O)[O-])c(NCCN(C)C)c2ccccc21	x	-1	3	2	0
O=C(c1cnn(-c2cccc(F)c2)c1)c1ccccc1O	x	-1	46	37*	4
COCCn1c(=O)[nH]c2cc(C(=O)NC3CCCCCC3)ccc2c1=O	-3	-78	x	-3	-72*
Cc1cc2nc(N3CCN(C(=O)c4ccco4)CC3)sc2cc1C	69*	42	116*	u	22
Cc1c(S(=O)(=O)Nc2ccc(Br)cc2)c(=O)n(C)c(=O)n1C	0	1	x	-2	-2
O=C(Nc1nc2ccccc2s1)C1CCN(C(=O)c2ccco2)CC1	21	9	x	1	3
CCc1cc2c(=O)c(-c3ccc4c(c3)OCCO4)coc2cc1OS(C)(=O)=O	26	56*	u	-8	28
O=C(NC1CCC1)[C@@H]1[C@@H](CO)[C@@H]2Cn3c(ccc(-c4ccncc4)c3=O)[C@H]1N2CC1CC1	2	x	x	x	x
CC(C)NC(=O)Nc1ccc2c(c1)CC(=O)N([C@@H](C)CO)C[C@H](C)[C@H](CN(C)C(=O)NC(C)C)O2	0	x	x	x	x
COc1ccc(/C=N\Nc2ccccn2)c(OC)c1	52*	41	x	14	22
c1ccc(-c2cn3nc(-c4ccccc4)sc3n2)cc1	-78	-61	0	x	-56*
